Results from the supplement of paper PMC6555819.

Experiments:
Assay in all cases: PBM binding z-score (relative to random genomic background probes); higher = stronger binding; sequences stand for … in GC…GCGATTGACAGCGTAGAATGAAGG
[1] = system: FXR:RXRa (NR concentration 270 nM, RXRa partner concentration 90 nM)
Method in brief: (§1)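 Random background probes are the reference for binding z-scores. These scores derive from regression-normalized fluorescence on custom Agilent 4×180K protein-binding microarrays incubated 1 h with ligand-free nuclear receptor dimers. Binding was detected with antibodies against each partner (one per run).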

[2] = system: LXRa:RXRa (NR concentration 270 nM, RXRa partner concentration 90 nM)
Method in brief: as §1

[3] = system: LXRa homodimer (NR concentration 270 nM)
Method in brief: as §1

[4] = system: LXRb:RXRa (NR concentration 270 nM, RXRa partner concentration 90 nM)
Method in brief: as §1

[5] = system: LXRb homodimer (NR concentration 270 nM)
Method in brief: as §1

[6] = system: PPARa:RXRa (NR concentration 270 nM, RXRa partner concentration 90 nM)
Method in brief: as §1

[7] = system: PPARg:RXRa (NR concentration 180 nM, RXRa partner concentration 90 nM)
Method in brief: as §1

[8] = system: PPARg:RXRa 270nM:90nM, anti-RXR (NR concentration 270 nM, RXRa partner concentration 90 nM)
Method in brief: as §1

[9] = system: PPARg:RXRa 30nM:10nM, anti-RXR (NR concentration 30 nM, RXRa partner concentration 10 nM)
Method in brief: as §1

[10] = system: PPARg:RXRa 90nM:30nM, anti-RXR (NR concentration 90 nM, RXRa partner concentration 30 nM)
Method in brief: as §1

Row | Sequence | PBM binding z-score [1] | PBM binding z-score [2] | PBM binding z-score [3] | PBM binding z-score [4] | PBM binding z-score [5] | PBM binding z-score [6] | PBM binding z-score [7] | PBM binding z-score [8] | PBM binding z-score [9] | PBM binding z-score [10]
1 | CCAGACAGGTGAAAGGTAATTCAGTCTGGTACGC | 0.605 | 0.764 | -0.068 | 0.645 | -0.433 | 3.29 | 5.24 | 5.83 | 4.2 | 5.95
2 | TCATACAGGTAAAGGTGAAAGTCGAACGATATGA | 1.17 | 1.57 | 0.0169 | 1.44 | 0.312 | 3.08 | 2.39 | 3.81 | 4.26 | 4.38
3 | AGAATGAGGTTAAGATCAGCGAAACAGAATACAT | 2.2 | 1.69 | -0.0518 | 1.54 | -0.0572 | 3.72 | 2.3 | 2.38 | 0.794 | 1.74
4 | ATCGAAAGCTCGACGAGGTGAGTATACACCGTTT | -0.406 | -0.524 | -0.742 | -0.456 | -0.163 | -0.348 | 0.614 | -0.448 | 0.105 | -0.367
5 | CGTCCAAAGTCATAGGAGGTCAGTGAAGACAGAT | 2.25 | 4.11 | 1.4 | 2.44 | 0.026 | 2.82 | 0.638 | 0.912 | -0.0337 | 0.296
6 | ATCGAAAGGTCGAGGTGAGTATCGAGAAAGGGAA | 4.43 | 3.37 | -0.107 | 2.73 | 0.435 | 4.56 | 3.35 | 3.74 | 1.49 | 2.48
7 | CCAGACAGGTGAGAAGGTACCTCAGCCTCGATTA | -0.184 | -0.333 | -0.205 | -0.357 | -0.562 | 0.192 | 0.408 | 0.244 | -0.397 | -0.0819
8 | GCTTGTAGATCACGGTTAAGAAAGACTAAGCTAA | -0.132 | -0.33 | -0.625 | -0.369 | -0.584 | -0.169 | -0.118 | -0.0332 | -0.114 | 0.156
9 | ATACCAAGGTGATCGTGCGGTCGTTGATACTAAC | 0.823 | 0.293 | 0.286 | -0.0591 | -0.308 | 0.0191 | 0.122 | 0.0521 | -0.564 | -0.232
10 | AGAATGAGGTTATGATCAGGGAAACAGAATACAT | 1.66 | 1.52 | -0.0293 | 1.41 | -0.275 | 2.83 | 1.86 | 1.65 | 1.17 | 1.03
11 | CGTCCAAGGTCAGCAGTTCAGTGAAAGCGACGTG | 5.17 | 3.5 | 0.594 | 2.73 | -0.167 | 4.42 | 2.78 | 3.37 | 0.482 | 1.82
12 | GCTAGCAGGCCATTTGCGTCACTCAATGACGGGC | -0.489 | -0.808 | -0.589 | -1.15 | -0.965 | -0.622 | 0.189 | -0.578 | -0.911 | -0.185
13 | CCGAGTAGGTTATGGGCCATTCAGGCAACGGTGA | -0.39 | 0.176 | -0.0661 | -0.0151 | -0.497 | 1.58 | 2.14 | 3.47 | 1.22 | 3.06
14 | CGATCTAGGTCATCCAGGACAGTGAATACATTGA | 4.46 | 2.5 | 0.582 | 2.09 | 0.272 | 4.82 | 7.36 | 6.3 | 3.7 | 5.8
15 | AGAGCGAGGGCAATGAGTTGATAGCACGGGTGGC | -0.116 | -0.109 | -0.331 | -0.283 | -0.845 | 0.406 | 0.562 | -0.152 | -0.57 | -0.736
16 | TCTAATTGGTCAAAGGTCACACACTCGAAATGCG | 6.13 | 5.81 | 4.4 | 5.53 | 2.67 | 6.59 | 10.7 | 9.75 | 10.1 | 12
17 | ATCTCTAGGTAAAAGTTAAGTGAATCCCGAGGAT | 0.172 | 0.0131 | -0.136 | -0.0735 | 0.69 | 1.58 | 3.42 | 4.91 | 2.79 | 4.71
18 | CCGAATGGGGCAGAAAGGTTACCATACCATCCGG | 0.445 | 0.679 | 0.189 | 0.904 | -0.832 | 2.53 | 2.67 | 4.16 | 2.22 | 3.95
19 | CGTCCAAGGTCAGAGAGGTCAGTGCATGCCGAGT | 5.87 | 4.93 | 3.33 | 4.41 | 0.554 | 4.76 | 3.48 | 4.37 | 0.807 | 2.76
20 | ATAACAAGGTGATCGTGAGGTCGTTGATACTAAC | 1.71 | 1.19 | 0.521 | 1.1 | 0.521 | 1.89 | 0.967 | 0.692 | 0.235 | 0.705
21 | TCGCCTAGGTCATTGGGCCAGTATAGTACGCATC | 4.27 | 2.83 | 0.548 | 2.4 | -0.239 | 3.61 | 3.1 | 3.57 | 2.21 | 2.73
22 | TCTCGGAGGACACGGAGGTCAGAGCTTTCCAGAG | 1.72 | 1.54 | 0.806 | 1.13 | -1.06 | 2.22 | 0.548 | 1.54 | 1.85 | 1.75
23 | GGAACTAGGGCAAGTTGATAGCAGAGTTTGATGG | 0.0855 | 0.0269 | 0.0494 | -0.0975 | -0.374 | 2.15 | 3.63 | 3.21 | 1.12 | 2.57
24 | TCTTCTAGATCAAGCAGGTTAAGAAAGCCTGAGT | 0.122 | 0.597 | -0.208 | 0.619 | -0.0275 | 0.769 | -0.479 | 1.7 | 3.16 | 2.53
25 | CCGCCTGGGGCATAAGGTTACCATAAGCCAGCCC | 0.396 | 2.13 | -0.0987 | 0.843 | -1.3 | 1.3 | 0.507 | 0.996 | -0.661 | 0.461
